According to PubChem BioAssay (NCATS):
Inconclusive results are not listed. The source made the active and inactive calls. Unless noted, the call rests on the fitted dose curve; in most records, active means well fitted curve in the direction sought with a large enough effect; inconclusive means small, poorly fitted or top-dose-only effect, or another doubt; inactive means no such curve, though single readings can be large; an effect the other way counts as inactive or inconclusive.

Tests used:
[1] = qHTS Assay for Identifying Gametocytocidal Compounds (AID 743244); further: potency means the concentration at half of the fitted maximal effect;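 on max response: on the % scale 0 is the no-effect control and ±100 the full control effect; actives lower the fluorescent signal which means gametocytes are killed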; conditions: P. falciparum 3D7 stage III-V gametocytes, alamarBlue, 72 h; max response: stronger effect = lower value
How it was run: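 A resazurin-based viability read-out was applied to mature P. falciparum gametocytes: 72 h compound treatment, then 24 h dye incubation, with falling fluorescence signalling gametocytocidal effect.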

[2] = qHTS profiling of the MIPE4 collection as inhibitors of Plasmodium falciparum (3D7) proliferation (AID 743344; call rule not given here;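 further: scaled between DMSO vehicle wells and 0.29 µM artemisinin as full inhibition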); conditions: P. falciparum 3D7 in erythrocytes, SYBR Green DNA fluorescence, 72 h; at 28.5 µM (top of the series) unless noted
How it was run: (§1)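 Parasite DNA was quantified by SYBR Green I fluorescence (ex 485, em 535 nm) after overnight lysis in saponin/Triton buffer at room temperature. Cultures at 0.3% parasitemia and 2.5% hematocrit were first exposed to compound for 72 h at 37 C; signals were normalised to artemisinin (0.29 uM) and vehicle wells.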

[3] = qHTS profiling of the MIPE4 collection as inhibitors of Plasmodium falciparum (DD2) proliferation (AID 743345; call rule not given here); conditions: P. falciparum Dd2 in erythrocytes, SYBR Green DNA, 72 h; at 28.5 µM (top of the series) unless noted
How it was run: as §1

[4] = qHTS profiling of the MIPE4 collection as inhibitors of Plasmodium falciparum (DD2) proliferation (Rep 2) (AID 743346; call rule not given here); conditions: P. falciparum Dd2 in erythrocytes, SYBR Green DNA, 72 h; at 28.5 µM (top of the series) unless noted
How it was run: as §1

[5] = qHTS profiling of the MIPE4 collection as inhibitors of Plasmodium falciparum (HB3) proliferation (AID 743347; call rule not given here;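 further: plate controls were DMSO vehicle wells for no effect and artemisinin wells for full effect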); conditions: P. falciparum HB3 in erythrocytes, SYBR Green DNA, 72 h; at 28.5 µM (top of the series) unless noted
How it was run: as §1

[6] = High-throughput drug toxicity screening in the BPDCN cell line Gen2.2 (AID 1224824; call rule not given here;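 further: cells exposed to compounds for 48 h before reading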); conditions: Gen2.2 BPDCN cells; at 45.8 µM (top of the series) unless noted
How it was run: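 Gen2.2, 500 cells/well, phenol red-free RPMI/10% FBS/Pen-Strep; 48 h cpd, 37 °C/5% CO2; CTG lum, 15 min RT. Norm: DMSO = 100%, bortezomib 9.2 uM final = 0%.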

[7] = High-throughput drug toxicity screening in the BPDCN cell line Cal-1 (AID 1224825; call rule not given here); conditions: Cal-1 BPDCN cell viability, qHTS; at 45.8 µM (top of the series) unless noted
How it was run: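 CellTiter-Glo luminescence after 48 h compound exposure; percent activity scaled with DMSO as 100% and bortezomib (9.2 uM final) as 0%. Cal-1 cells seeded at 500/well in RPMI, 10% FBS, no phenol red.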

[8] = qHTS assay for measurement of the activity of small molecule inhibitors on Zika virus induced Caspase-3 activity in human astrocytoma cells (AID 1224859);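 further: plate controls were ZIKV-infected untreated cells for no effect and uninfected cells for full effect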
How it was run: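 Readout is luminescence from Caspase-Glo 3/7 added after a 6 h ZIKV infection (2 FFU/cell) of compound-pretreated (1 h) SNB-19 cells; data expressed as % inhibition versus uninfected and infected wells.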

[9] = qHTS Screen of the MIPE 4.0 Collection Against Ewings Sarcoma (RDES) (AID 1259252); further: nearly all actives have a fitted effect of over 35% in size; further: potency means the concentration at half of the fitted maximal effect
How it was run: (§2)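 Dose series incubated 48 h with cells in RPMI plus 5% FBS, glutamine and penicillin/streptomycin; cell viability then quantified via CellTiter-Glo.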

[10] = qHTS Screen of the MIPE 4.0 Collection Against Ewings Sarcoma (EW8) (AID 1259255); further: nearly all actives have a fitted effect of over 35% in size; further: potency means the concentration at half of the fitted maximal effect;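 on viability: 100% = DMSO-treated cells and 0% = medium-only wells without cells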
How it was run: as §2

[11] = qHTS Screen of the MIPE 4.0 Collection Against Ewings Sarcoma (TC32) (AID 1259256); further: nearly all actives have a fitted effect of over 45% in size; further: potency means the concentration at half of the fitted maximal effect
How it was run: as §2

[12] = qHTS assay to identify small molecule inhibitors of chordoma cells - UCH-1 (AID 1259355); further: nearly all actives have a fitted effect of over 55% in size; further: potency means the concentration at half of the fitted maximal effect
How it was run: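 Screening used approved and investigational drugs in 15-point titration against 800 seeded cells per well. A fixed combination of auranofin with camptothecin, doxorubicin, rubitecan and topotecan followed compound addition, and growth was scored by CellTiter-Glo after 48hr.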

[13] = target: Hexokinase-4 (Homo sapiens) + Glucokinase regulatory protein (Homo sapiens) (UniProt P35557+Q14397); test: qHTS assay for inhibitors of recombinant human GCK-GKRP interaction: HTRF assay (AID 743207);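 further: 0% = DMSO with GCK present and -100% = DMSO wells lacking GCK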
Chain of Hexokinase-4 (Homo sapiens) + Glucokinase regulatory protein (Homo sapiens) (P35557 whole entry, looked up): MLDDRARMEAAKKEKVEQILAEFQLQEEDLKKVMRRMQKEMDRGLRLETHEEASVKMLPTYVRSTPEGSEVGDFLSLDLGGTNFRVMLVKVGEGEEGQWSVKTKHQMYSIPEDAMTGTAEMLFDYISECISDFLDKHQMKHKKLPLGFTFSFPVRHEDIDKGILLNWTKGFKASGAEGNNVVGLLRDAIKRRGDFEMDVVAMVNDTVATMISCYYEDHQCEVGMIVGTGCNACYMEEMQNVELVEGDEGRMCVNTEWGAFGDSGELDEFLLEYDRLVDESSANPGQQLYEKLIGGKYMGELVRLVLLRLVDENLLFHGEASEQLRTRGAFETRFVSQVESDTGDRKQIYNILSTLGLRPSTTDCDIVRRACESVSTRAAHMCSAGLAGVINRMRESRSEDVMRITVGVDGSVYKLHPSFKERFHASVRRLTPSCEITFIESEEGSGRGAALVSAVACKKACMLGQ
Chain of Hexokinase-4 (Homo sapiens) + Glucokinase regulatory protein (Homo sapiens) (Q14397 whole entry, looked up): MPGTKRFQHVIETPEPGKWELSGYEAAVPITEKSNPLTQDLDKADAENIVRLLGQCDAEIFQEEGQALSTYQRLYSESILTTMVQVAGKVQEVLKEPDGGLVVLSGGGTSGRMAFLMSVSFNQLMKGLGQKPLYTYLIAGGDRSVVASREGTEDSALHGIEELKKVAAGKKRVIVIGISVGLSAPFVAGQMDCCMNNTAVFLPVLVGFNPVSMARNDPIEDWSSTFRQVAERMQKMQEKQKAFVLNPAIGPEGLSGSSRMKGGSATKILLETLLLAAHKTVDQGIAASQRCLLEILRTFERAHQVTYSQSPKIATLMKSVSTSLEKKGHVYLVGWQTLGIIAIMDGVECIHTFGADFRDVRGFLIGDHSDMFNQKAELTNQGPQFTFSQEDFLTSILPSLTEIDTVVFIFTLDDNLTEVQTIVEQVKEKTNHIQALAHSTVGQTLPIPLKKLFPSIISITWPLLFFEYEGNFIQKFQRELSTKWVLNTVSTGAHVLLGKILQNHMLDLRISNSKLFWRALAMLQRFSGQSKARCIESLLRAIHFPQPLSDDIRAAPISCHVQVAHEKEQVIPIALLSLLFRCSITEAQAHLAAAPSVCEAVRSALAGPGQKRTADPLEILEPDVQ
How it was run: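 Steps: dispense GCK–GKRP complex (5 nM each, GST- and FLAG-tagged) with 2 uM S6P; pin in compounds; add XL665/Eu-cryptate-labelled antibodies; incubate 60 min at room temperature; read time-resolved FRET at 665 and 615 nm.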

[14] = qHTS profiling for inhibitors of Plasmodium falciparum (3D7) proliferation (AID 743322);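 further: infected erythrocytes exposed to compound for 72 h before lysis; 100% = DMSO vehicle wells and 0% = 0.29 µM artemisinin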; conditions: P. falciparum 3D7 proliferation; at 28.7 µM (top of the series)
How it was run: as §1

[15] = qHTS profiling for inhibitors of Plasmodium falciparum (DD2) proliferation (AID 743323; call rule not given here); conditions: lower = more inhibition; at 28.7 µM (top of the series)
How it was run: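 1536-well qHTS; infected RBCs 0.3% parasitemia/2.5% Hct final; cpd 72 h 37 C 5% CO2; lysis buffer + SYBR Green I, o/n RT dark; FI 485/535; norm. to 0.29 uM artemisinin and DMSO, plate-stack corrected.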

[16] = qHTS Screen of the MIPE 4.0 Collection Against Ewings Sarcoma (TC71) (AID 1259253); further: nearly all actives have a fitted effect of over 40% in size; further: potency means the concentration at half of the fitted maximal effect
How it was run: as §2

[17] = qHTS assay for cell viability of HEK293 cells (AID 743288); conditions: ATP luminescence (CellTiter-Glo), 18 h; max response: stronger effect = lower value; further: on the % scale 0 is the no-effect control and ±100 the full control effect; nearly all actives have a fitted effect of over 50% in size
How it was run: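 Quantitative high-throughput screen: compounds were pinned onto parental HEK293 cells (2,000 per well) after a minimum 5 h settling at 37 C, incubated 18 h at 37 C, and intracellular ATP measured by luciferase luminescence.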

[18] = qHTS assay for cell viability of the p53RE-bla HCT-116 cell line (AID 743292); further: on the % scale 0 is the no-effect control and ±100 the full control effect; nearly all actives have a fitted effect of over 55% in size
How it was run: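 In this qHTS counter-screen, metabolically competent p53RE-bla HCT-116 cells were counted via their ATP content. Compounds were applied for 16 h at 37 C and luciferase-coupled luminescence was measured.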

[19] = qHTS profiling for inhibitors of Plasmodium falciparum (HB3) proliferation (AID 743324); conditions: Plasmodium falciparum HB3 blood-stage proliferation; at 28.7 µM (top of the series);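 further: 100% = DMSO vehicle wells and 0% = artemisinin-treated control wells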
How it was run: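 SYBR Green fluorescence (485 ex/535 em) of lysed cultures, incubated overnight at room temperature in the dark, quantifies parasite DNA. Infected erythrocytes at 0.3% parasitemia and 2.5% hematocrit were exposed 72 h; values normalized to DMSO and 0.29 uM artemisinin controls.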

Row | Structure (SMILES) | max response [1] | parasite growth, % of DMSO control [2] | parasite growth remaining, % of DMSO control (lower = more inhibition) [3] | parasite growth, % of control (lower = inhibition) [4] | growth, % of control [5] | cell viability, % of control (lower = more cytotoxic) [6] | viability (% of control) [7] | Potency [8] | Potency [9] | Potency [10] | Potency [11] | Potency [12] | outcome [13] | Potency [1] | remaining parasite growth % (stronger effect = lower value) [14] | activity, percent of control [15] | Potency [16] | max response [17] | Potency [18] | remaining proliferation (% of control), lower = more inhibition [19]
1 | CCCc1cc(C(N)=S)ccn1 | 4.17% (inactive) | 6.05% | 65.8% | 14% | 6.05% | 119% | 93.7% | inactive | inactive | inactive | inactive | inactive | – | – | – | – | – | – | – | –
2 | COc1cc2nc(N3CCCN(C)CC3)nc(NC3CCN(Cc4ccccc4)CC3)c2cc1OC | – | 4.4% | 6.59% | 7.33% | 8.7% | 9.38% | 4.13% | inactive | 8.33 µM (active) | 7.43 µM (active) | 5.26 µM (active) | – | inactive | 1.18 µM (active) | 0.848% | 0.575% | 10.5 µM (active) | – | – | –
3 | COc1cc2ncnc(Nc3cccc(Cl)c3)c2cc1OC | 13.8% (inactive) | 8.74% | 27% | 24.1% | 4.11% | 115% | 39.5% | inactive | 0.118 µM (active) | – | 16.6 µM (active) | – | inactive | – | – | – | 4.18 µM (active) | – | – | –
4 | COc1c(N2CCNC(C)C2)c(F)cc2c(=O)c(C(=O)O)cn(C3CC3)c12 (stereo unspecified) | -5.93% (inactive) | 17.5% | 11.3% | 23.4% | 21.7% | 111% | 78% | inactive | inactive | inactive | inactive | inactive | – | – | – | – | inactive | – | – | –
5 | CNS(=O)(=O)Cc1ccc2[nH]cc(CCN(C)C)c2c1 | 0.507% (inactive) | 64.4% | 70.9% | 75.7% | 17.2% | 219% | 117% | inactive | inactive | inactive | inactive | inactive | – | – | – | – | – | – | – | –
6 | CN1CCN(c2c(F)cc3c(=O)c(C(=O)O)cn4c3c2OCN4C)CC1 | 0.61% (inactive) | 90.8% | 95.5% | – | 73.2% | 170% | 117% | inactive | inactive | inactive | inactive | inactive | – | – | – | – | inactive | – | – | –
7 | COc1cc2c(Nc3ccc(Br)cc3F)ncnc2cc1OCC1CCN(C)CC1 | – | 5.79% | 7.29% | – | 3.4% | 3.75% | 5.58% | inactive | 16.6 µM (active) | 5.26 µM (active) | – | 5.01 µM (active) | – | – | -1.51% | 3.65% | – | – | – | –
8 | N[C@@H](Cc1ccc(O)c(O)c1)C(=O)O | – | 85.4% | 114% | 64.9% | 84% | 94.2% | 93.8% | inactive | inactive | inactive | inactive | – | inactive | – | – | – | inactive | 4.23% (inactive) | inactive | –
9 | Nc1[nH]c(=O)ncc1F | -2.11% (inactive) | 408% | 104% | – | 699% | 87.4% | 22.3% | inactive | inactive | inactive | 13.2 µM (active) | inactive | – | – | – | – | 18.7 µM (active) | – | – | –
10 | COc1cc([C@@H]2c3cc4c(cc3[C@H](O)[C@H]3COC(=O)[C@H]23)OCO4)cc(OC)c1OC | – | – | – | – | – | 7.94% | 8.85% | inactive | inactive | inactive | – | 0.0079 µM (active) | – | – | – | – | inactive | – | – | –
11 | C1CCC(C(CC2CCCCN2)C2CCCCC2)CC1 (stereo unspecified) | – | 6.92% | 7.9% | 7.73% | 1.94% | 7.33% | 5.18% | inactive | 23.5 µM (active) | 13.2 µM (active) | 16.6 µM (active) | 31.6 µM (active) | – | – | – | – | – | – | – | –
12 | CC1=CC(=O)c2ccccc2C1=O | – | 40.3% | 48% | 10.3% | 23.6% | 2.97% | 1.39% | inactive | 18.7 µM (active) | – | 26.4 µM (active) | – | – | – | 0.179% | 0.841% | 26.4 µM (active) | – | – | 4.17%
13 | O=P(O)(O)C(O)(Cc1cccnc1)P(=O)(O)O | – | 71.4% | 99.5% | – | 100% | 147% | 125% | inactive | inactive | inactive | inactive | inactive | – | – | – | – | inactive | – | – | –
14 | N[C@@H](C(=O)N[C@@H]1C(=O)N2C(C(=O)O)=C(Cl)CS[C@H]12)c1ccccc1 | – | 80.9% | 96.8% | – | 97.6% | 133% | 108% | inactive | inactive | inactive | inactive | inactive | – | – | – | – | inactive | – | – | –
